FECH inh = inhibitors of human ferrochelatase | purified FECH, Ni-mesoporphyrin absorbance 550 nm | 20,000 compounds, 3.3% hits | calls only at 10 µM (by protocol) | AID 1671448 | P22830;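 active means enzyme reaction rate more than 3 SD below the solvent-only control wells on the same plate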;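 further: lower slope than DMSO wells means FECH inhibition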
Target sequence (P22830 whole entry, looked up): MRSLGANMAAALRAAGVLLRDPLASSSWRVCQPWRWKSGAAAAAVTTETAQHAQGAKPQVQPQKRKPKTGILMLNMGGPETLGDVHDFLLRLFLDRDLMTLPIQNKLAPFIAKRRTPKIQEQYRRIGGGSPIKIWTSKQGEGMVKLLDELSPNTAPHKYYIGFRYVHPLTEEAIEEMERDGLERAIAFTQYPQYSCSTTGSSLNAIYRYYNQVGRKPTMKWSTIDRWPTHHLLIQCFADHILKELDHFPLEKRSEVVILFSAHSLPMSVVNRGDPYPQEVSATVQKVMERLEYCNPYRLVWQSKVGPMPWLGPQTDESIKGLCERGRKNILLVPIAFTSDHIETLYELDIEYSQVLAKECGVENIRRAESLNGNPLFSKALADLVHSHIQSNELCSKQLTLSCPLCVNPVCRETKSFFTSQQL
Numbers without * were called inactive; i = inactive; + = active, no number. Shown is part of a subset that was picked to be rich in hits.

SMILES	FECH inh
O=C1CC(=O)Nc2cc(S(=O)(=O)N3CCCCC3)ccc2N1	i
CN(C)C1CCCN(C(=O)c2cccc(-c3ncc[nH]3)c2)CC1 (configuration not stated)	i
Cc1ccc(Nc2nc(N3CCC(Cc4ccccc4)CC3)nc3c2cnn3-c2ccccc2)cc1C	i
O=C(CN1CCCN(Cc2ccccc2Cl)S1(=O)=O)Nc1cccc(Br)c1	i
Cc1ccc(CN2CC(=O)N(Cc3ccccc3)c3ccccc3S2(=O)=O)cc1	i
Clc1cccnc1NCc1cccnc1-n1cnc2ccccc21	i
CCCc1cc(=O)n2[nH]c(CNc3ccc(Br)cc3)nc2n1	+
Cc1ccc(-c2cc(O)c3c(c2)CN(C(=O)C(C)n2cccn2)CCO3)s1 (configuration not stated)	i
COc1ccccc1Cn1c(CNS(=O)(=O)c2ccc(C(C)(C)C)cc2)nc2cccnc21	+
COc1c(F)cccc1C(=O)NC(C)c1n[nH]c(C)n1 (configuration not stated)	i
COc1ccc(C(=O)Nc2ccccc2SCc2cc(=O)n3c(ncn3C(C)C)n2)cc1	i
Cc1ccc(C(=O)N(Cc2nc3nc(C)cc(C)n3n2)c2ccccc2)cc1	i
NS(=O)(=O)c1ccc(CCNS(=O)(=O)c2ccc3c(c2)CCCC(=O)N3)cc1	i
COc1ccc(CN2CCCN(CC(=O)Nc3cc(C)ccc3C)S2(=O)=O)cc1	i
COc1ccccc1C(=O)Nc1ccccc1Sc1c(C)c(C)nc2ncnn12	i
CCCN(CCC)CCNC(=O)c1cccn1-c1nnc(N2CCCCC2)s1	i
Cc1ccccc1CCC1CCCN(CCO)C1 (configuration not stated)	i
Clc1ccc(Nc2nc(NCC3CCCO3)nc3c2cnn3-c2ccccc2)cc1 (configuration not stated)	+
Cc1ccc(CNC(=O)c2[nH]cnc2C(=O)NC(C)C)o1	i
Cc1ccc(NC(=O)C2CCCCC2)c(NC(=O)C(C)n2ccnc2)c1 (configuration not stated)	i
CSc1nc(NC(C)(C)C)c(C#N)c(-c2ccc(C)cc2)n1	i
CC(C)c1ccc(S(=O)(=O)N2CCC(n3c(-c4ccccc4)nc4cccnc43)CC2)cc1	i
O=C(NC12C[C@H]3C[C@@H](C1)CC(n1ncnn1)(C3)C2)c1cn2ccsc2n1	i
Cc1ccc(CNc2ncnc3oc4c(c23)CCCC4)o1	i
CS(=O)(=O)NCCn1c(-c2ccccc2)nc2cccnc21	i
SMILES	FECH inh
CCCNc1ccccc1C(=O)N1CCN(C(=O)c2ccccc2)CC1	i
O=C(C1COc2ccccc2C1)N1CCC(Cn2cc(CCO)nn2)CC1 (configuration not stated)	i
Cc1cccc(OCC(=O)Nc2ccc(C)c(OCc3cc(=O)n4cccc(C)c4n3)c2)c1	+
COc1cccc(C2CCCN2C(=O)Nc2n[nH]c(C3CCCCC3)n2)c1 (configuration not stated)	i
Cc1ccc(C)c(NS(=O)(=O)c2cc(N3C(=O)CCS3(=O)=O)ccc2C)c1	i
Cn1ccc(C(=O)NCc2nc(-c3cccc(F)c3)c(-c3ccccn3)[nH]2)n1	i
O=C1CN(Cc2cccc(C(F)(F)F)c2)S(=O)(=O)c2ccccc2N1Cc1ccccc1	i
Cc1ccc(NC(=O)CN2CCN(Cc3ccc(F)cc3Cl)S2(=O)=O)cc1	+
O=C(CN1CCN(Cc2ccc(F)cc2Cl)S1(=O)=O)NCc1ccccc1	+
CCOc1ccccc1CN(CC)C(=O)c1ccc2nccn2c1	i
CCc1ccccc1NCc1cc(=O)n2[nH]c(-c3ccc(C(C)(C)C)cc3)nc2n1	+
Cc1ccc(NCc2nc3nc4c(c(=O)n3[nH]2)CCC4)cc1Cl	+
COC(=O)CNC(=O)NCCn1c(-c2ccccc2)nc2cccnc21	+
Cc1nnnn1-c1cccc(-c2n[nH]c(Cc3ccccc3)n2)c1	i
Cn1c(=O)c(C(=O)N2CCN(Cc3ccccc3)CC2)nc2ccccc21	i
Cc1cccc(NC(=O)Nc2c(C)nc3nc(C)[nH]n3c2=O)c1	i
c1ccc(CCc2nc(-c3ccc(CSc4ncn[nH]4)o3)n[nH]2)cc1	i
CCC(NC(=O)CCC(=O)NC1CCCCCCC1)c1ccnn1C (configuration not stated)	+
CC(C)c1ccc2c(c1)-c1ccccc1S(=O)(=O)N2CC(=O)NCc1ccccn1	+
Cc1ccccc1-c1nc2nc(CNc3cccc(C)c3C)cc(=O)n2[nH]1	i
Cc1ccc(CN2CCC(CNC(=O)CNC(N)=O)C2)c(C)c1F (configuration not stated)	i
CCCN(C)c1ccc(C(=O)N2CCCCC2CCn2cccn2)cn1 (configuration not stated)	i
Cc1ncsc1CCCn1cnnc1	i
CCOC(=O)C1CCN(S(=O)(=O)c2cc(N3C(=O)CCS3(=O)=O)ccc2C)CC1	i
CCN1C(SCC(=O)Nc2c(C)cc(C)cc2C)=NS(=O)(=O)c2ccccc21	+
SMILES	FECH inh
Cc1ccc(OCC2CCCN(Cc3ccc(C#CCO)s3)C2)cc1 (configuration not stated)	i
CCc1ccc2c(c1)-c1ccccc1S(=O)(=O)N2CC(=O)Nc1ccc(NC(C)=O)cc1	i
O=C(NC1CC1)c1cc2n(n1)CCN(C(=O)c1cccc3c1NCCC3)C2	i
Cc1ccc(CN2CCCN(CC(=O)Nc3cccc(Cl)c3)S2(=O)=O)cc1	i
Cc1ccc(-c2nc3cccnc3n2CCNS(=O)(=O)Cc2ccccc2)cc1	+
Cc1ccc(NCc2cc(=O)n3[nH]c(NCc4ccccc4)nc3n2)c(C)c1	i
Cc1nc(-c2cccc(C(=O)NCCC3CCCN(C)C3)c2)no1 (configuration not stated)	i
Cc1ccc(CNC(=O)C2(C)Cn3nc(C(=O)NC4CC4)cc3C(=O)N2C)cc1 (configuration not stated)	i
CC(C)(C)CNC(=O)c1nc[nH]c1C(=O)N1CCC(O)(c2ccc(Cl)cc2)CC1	i
O=C(NCCc1ccccc1)c1cccn1-c1nnc(N2CCCCC2)s1	+
Cc1ccc(N(Cc2nc3nc(C)cc(C)n3n2)C(=O)c2ccco2)cc1	i
O=C(Nc1ccc(Br)cc1F)N1CCN(Cc2nc3cccnc3n2-c2ccccc2)CC1	i
COc1ccccc1CNC(=O)c1[nH]cnc1C(=O)NC1CCc2ccccc21 (configuration not stated)	+
O=S(=O)(c1ccc(F)c(Cl)c1)N1CCN(Cc2nc3cccnc3n2-c2ccccc2)CC1	i
Cc1ccc(Cn2c(CNS(=O)(=O)c3ccc(Cl)cc3)nc3cccnc32)cc1	i
COCCNC(=O)c1[nH]cnc1C(=O)NC1CCCCC1	i
CN1C(=O)c2cc(C(=O)N3CCOCC3)nn2CC1(C)C(=O)NCc1ccc(F)cc1 (configuration not stated)	i
O=C1CC(=O)Nc2cc(S(=O)(=O)N3CCOCC3)ccc2N1	i
CCc1c(C)nc2ncnn2c1Sc1ccc(NC(=O)c2c(OC)cccc2OC)cc1	i
CCc1ccc(-n2c(CN3CCNCC3)nc3cccnc32)cc1	i
Cc1nn(CC(=O)NCCc2ccc(S(N)(=O)=O)cc2)c(=O)c2cc3sccc3n12	i
Cc1ccc(-c2cc(N3CCN(S(C)(=O)=O)CC3)ncn2)cc1	i
c1cncc(-c2nc(CCNCc3nc(-c4ccco4)no3)cs2)c1	+
CCc1ccc(NC(=O)Nc2c(C)nc3nc(C4CC4)[nH]n3c2=O)cc1	i
